The campaign covered roughly 310,000 compounds. About 14,000 (4.5%) showed an effect of 50% or more. Effects have a minus sign here. Shown is part of a subset that was picked to be rich in strong results.
Biological target: human ether-à-go-go-related gene (hERG) potassium channel (human, UniProt Q12809)
Experiment: primary screen, population patch clamp on CHO cells stably expressing hERG; higher = less effect of the substance
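Also: peak tail current of the secondary pulse compared with the same well before compound.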

Sequence of human ether-à-go-go-related gene (hERG) potassium channel (Q12809 whole entry, looked up): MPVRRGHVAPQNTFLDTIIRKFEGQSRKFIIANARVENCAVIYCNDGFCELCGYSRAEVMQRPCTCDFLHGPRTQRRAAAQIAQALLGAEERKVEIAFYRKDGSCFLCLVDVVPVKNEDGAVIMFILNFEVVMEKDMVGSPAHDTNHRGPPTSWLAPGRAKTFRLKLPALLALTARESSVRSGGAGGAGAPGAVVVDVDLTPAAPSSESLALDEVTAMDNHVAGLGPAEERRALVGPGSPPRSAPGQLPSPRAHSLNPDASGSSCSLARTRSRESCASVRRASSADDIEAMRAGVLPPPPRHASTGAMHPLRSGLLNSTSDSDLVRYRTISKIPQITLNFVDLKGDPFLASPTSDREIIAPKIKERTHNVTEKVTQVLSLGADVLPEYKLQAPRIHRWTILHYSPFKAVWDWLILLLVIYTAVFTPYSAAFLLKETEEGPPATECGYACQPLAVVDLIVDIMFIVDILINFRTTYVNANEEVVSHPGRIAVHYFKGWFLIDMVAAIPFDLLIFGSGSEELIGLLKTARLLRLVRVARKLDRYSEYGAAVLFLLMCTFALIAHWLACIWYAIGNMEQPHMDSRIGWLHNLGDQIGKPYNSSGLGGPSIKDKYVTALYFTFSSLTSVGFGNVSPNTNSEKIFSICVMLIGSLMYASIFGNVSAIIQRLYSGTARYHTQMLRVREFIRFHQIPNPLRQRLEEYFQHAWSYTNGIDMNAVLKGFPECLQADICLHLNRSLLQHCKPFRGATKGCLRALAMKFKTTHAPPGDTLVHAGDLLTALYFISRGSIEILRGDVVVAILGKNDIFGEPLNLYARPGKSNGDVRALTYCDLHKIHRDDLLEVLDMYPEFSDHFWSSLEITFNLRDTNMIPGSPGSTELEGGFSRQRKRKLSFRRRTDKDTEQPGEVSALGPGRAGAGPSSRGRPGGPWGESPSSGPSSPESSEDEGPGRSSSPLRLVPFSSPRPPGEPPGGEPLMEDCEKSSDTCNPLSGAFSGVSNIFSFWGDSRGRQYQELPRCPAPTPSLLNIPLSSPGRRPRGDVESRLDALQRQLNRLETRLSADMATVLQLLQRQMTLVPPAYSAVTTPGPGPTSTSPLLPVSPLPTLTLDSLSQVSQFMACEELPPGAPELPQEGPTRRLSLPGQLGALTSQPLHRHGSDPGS

| Compound | hERG current change (%, negative = inhibition) at 10uM [%] |
| --- | --- |
| COc1ccc(C(=O)c2coc3ccc(O)c(CN4CCCC4)c23)cc1 | -73.4 |
| CCS(=O)(=O)N1CCN(c2cnn(-c3ccccc3)c(=O)c2Cl)CC1 | -29 |
| Cc1ccc2[nH]c(=O)c(CN(Cc3cccs3)C(=S)NCC3CCCO3)cc2c1 (centres unmarked) | 8.11 |
| COc1ccc(CN2CCN(C(=O)c3ccco3)CC2)cc1 | -12.3 |
| COc1ccc(N(CC(=O)NCCOc2ccccc2)S(=O)(=O)c2ccc(C)cc2)cc1 | -54.8 |
| O=C1C(O)CC2c3ccccc3CC3(CCCC3)N12 (centres unmarked) | 6.83 |
| CSc1ncccc1C(=O)OCC(=O)c1ccccc1 | 35 |
| COc1ccc(-n2ncc3c(=O)n(CC(=O)N(C(C)C)C(C)C)cnc32)cc1 | 0.562 |
| COC(=O)c1ccc(COc2ccccc2/C=C(\C#N)C(=O)Nc2ccc(C)cc2C)cc1 | -11.1 |
| Cc1oc(-c2ccc(-c3ccccc3)cc2)nc1CN(CCO)C(C)C | -44.1 |
| CC1=NN(c2ccccc2)C(=O)/C1=C/c1ccc[nH]1 | -7.74 |
| COc1ccccc1C(=O)NC(=O)COC(=O)C1CC1C (centres unmarked) | -3.4 |
| COc1ccc(C)cc1Cn1nnc2ccccc21 | -4.34 |
| O=C(NCCNC(=O)c1ccc(F)cc1)c1ccc(F)cc1 | 0.397 |
| CCN(CC)CCc1nc(-c2ccccc2)no1.O=C(O)CC(O)(CC(=O)O)C(=O)O | -10.6 |
| Cc1ccc(N2CC(C(=O)NCCS(=O)(=O)N3CCN(c4ccccc4F)CC3)CC2=O)cc1 (centres unmarked) | 13.2 |
| O=C(O)Cc1cccc2ccccc12 | 16.6 |
| COC(=O)c1cc(S(=O)(=O)NCC2CCN(Cc3ccc(F)cc3)CC2)cn1C | -19.6 |
| CCOC(=O)c1c(NC(=O)CSc2nnc(CNc3ccc(OC)cc3)n2C)sc(C)c1C | -21.7 |
| COc1ccc(N(CC(=O)O)S(=O)(=O)c2ccc(OC)c(OC)c2)cc1 | -29.6 |
| c1ccc(-n2nnnc2Cc2nnnn2-c2ccccc2)cc1 | 50.3 |
| CCC(C)n1c(SCc2ccc([N+](=O)[O-])cc2)nc2ccsc2c1=O (centres unmarked) | -11.6 |
| Nc1ccc2nc(SCC(=O)c3ccccc3)sc2c1 | 9.11 |

| Compound | hERG current change (%, negative = inhibition) at 10uM [%] |
| --- | --- |
| [O-][N+]1=C(c2cccs2)CN(O)C1 | 8.57 |
| Cc1c(NS(=O)(=O)c2ccc(Br)cc2)c(=O)n(-c2ccccc2)n1C | -6.03 |
| COC(=O)C1=C(C)N(CC2CC2)C(=NCc2cccc(Cl)c2)N[C@H]1c1ccccc1 | -72.3 |
| COC(=O)C1=C(C(=O)OC)[N+]2=C3N(C(=O)NC2(C)C)[C@H](CO)C[C@@]32c3ccccc3N(Cc3ccccc3)[C@@H]12 | -11.2 |
| O=C(Nc1ccccc1Cl)OC1CN2CCC1CC2 (centres unmarked) | -32.9 |
| Cc1ccc(N2C(=O)NC(=O)C(CCc3ccncc3)(Cc3cccc(Cl)c3Cl)C2=O)cc1 (centres unmarked) | 6.14 |
| O=C(Nc1cc(Cl)ccc1Cl)c1noc2c1CCCC2 | 12.4 |
| CCCc1nc(SCC(=O)NNC(=O)C2CCCCC2)c2ccccc2n1 | -2.77 |
| N#CCCN1CCN(S(=O)(=O)c2ccc(S(=O)(=O)NC3CCCC3)cc2)CC1 | -9.4 |
| CCC(=O)OCc1cc2cccc(C)c2[nH]c1=O | -1.03 |
| OC(CNCCc1ccc(C(F)(F)F)cc1)COc1cccc2ccccc12 (centres unmarked) | -36.5 |
| COc1ccccc1N1CCN(/N=C\C(Br)=C\c2ccccc2)CC1 | 10.2 |
| Cc1ccc(Nc2nc(=O)[nH]nc2C)cc1 | -9.45 |
| COc1ccc(OCc2csc(N)n2)cc1 | 39.4 |
| O=C(c1ccco1)N1CCN(c2ccnc3cc(Cl)ccc23)CC1 | -71.5 |
| CCOc1ccccc1CNC(=O)C1CCCN(c2ncnc3c2nc2n3CCCCC2)C1 (centres unmarked) | -51.6 |
| Cc1ccc(C)c(NC(=O)c2ccc3c(=O)n4c(nc3c2)CCC4)c1 | -25.9 |
| CCc1ccc(CN(C)C(=O)CC2C(=O)NCCN2Cc2ccoc2)cc1 (centres unmarked) | 4.18 |
| CSc1nc([O-])cc(=O)n1-c1ccc(F)cc1.[K+] | 2.86 |
| Cc1ccc(NC(=O)C[n+]2cc(-c3ccc(C)cc3)n3c2CCC3)cc1.[Cl-] | -70 |
| NC(=O)c1sc2nc3c(cc2c1N)CCC3 | 8.92 |
| COc1ccc(CN2CCN(C(=O)COc3ccc4ccccc4c3)CC2)c(OC)c1 | -52.6 |
| CN(C)c1ccc(-c2cccc(C3CC=CC4C3C(=O)N(Cc3ccccc3)C4c3ccc4ccccc4c3)c2)cc1 (centres unmarked) | 17.5 |

| Compound | hERG current change (%, negative = inhibition) at 10uM [%] |
| --- | --- |
| CN1/C(=C\C=Nc2ccccc2)C(C)(C)c2ccccc21 | -72.1 |
| COc1ccccc1-c1nnc(SCC(=O)NC2CCS(=O)(=O)C2)n1CCc1ccccc1 (centres unmarked) | 8.05 |
| Cc1ccc(C)c(C(=O)CSc2n[nH]c(-c3ccncc3)n2)c1 | -0.0279 |
| CC(C)(C)c1cc(NC(=O)c2cccc([N+](=O)[O-])c2)no1 | 3.8 |
| Cc1c(O)ccc2c(=O)c(-c3nncn3-c3ccccc3)coc12 | 21.2 |
| O=C(CN1C(=O)NC(c2ccccc2)(c2ccccc2)C1=O)NC1CCS(=O)(=O)C1 (centres unmarked) | 5.23 |
| COc1ccc(NC(=O)CN2CCOCC2)cc1.O=C(O)C(=O)O | 13 |
| CC(=O)N(Cc1cccnc1)c1cccc(-c2nc3ccccc3s2)c1 | -51.1 |
| COc1cccc(CN2CCN(C(=O)c3cc(-c4cccnc4)nc4ccc(C)cc34)CC2)c1 | -12.7 |
| Cc1c(C)n(CCCN(C)C)c2ncnc(Nc3ccc(F)cc3)c12 | -50.8 |
| CCCCn1c(O)c(C=NC2CCCCC2N)c(=O)[nH]c1=O (centres unmarked) | 5.96 |
| Cc1ccc(Cl)cc1N1CCN(CC(=O)Nc2ccc(CN3CCCCC3)cc2)CC1.Cl | -71.1 |
| Cc1cc(NC(=O)Nc2cc(F)ccc2F)no1 | 17.7 |
| Cc1ccc(C(=O)N2CCC(C(=O)NCc3ccco3)CC2)cc1 | -11.3 |
| Cc1ccc(C)c(N2CCN(C(=O)Cc3c(C(=O)O)[nH]c4ccc(Cl)cc34)CC2)c1 | 10.1 |
| C=C1CC(C)OC(c2ccccc2OCC(O)CN2CCCCC2)C1 (centres unmarked) | -72.4 |
| OCC1(CCOc2ccccc2)CCN(Cc2cn[nH]c2-c2ccc(F)cc2)CC1 | -71.6 |
| CN(C)CC(NC(=O)c1cccc(S(=O)(=O)Nc2ccc3c(c2)OCO3)c1)c1ccccc1 (centres unmarked) | -14.8 |
| COc1ccc(NC(=O)NCc2ccncc2)cc1 | 13.8 |
| O=C(Nc1cc(C(=O)N2CCN(c3ccccc3O)CC2)ccc1Cl)c1cccs1 | -60.1 |
| COc1cc(/C=C/C(=O)OCC(=O)NC2CCS(=O)(=O)C2)ccc1OC(F)F (centres unmarked) | -14 |
| COC(=O)CC1c2cc(OC)c(OC)cc2CC(=O)c2cc(OC)c(OC)cc21 (centres unmarked) | 6.73 |
| COc1cccc(CNCc2cccnc2)c1OCc1ccccc1.Cl | 19.3 |

| Compound | hERG current change (%, negative = inhibition) at 10uM [%] |
| --- | --- |
| COC(=O)c1ccccc1NC(=S)NC(NC(=O)c1ccccc1[N+](=O)[O-])C(Cl)(Cl)Cl (centres unmarked) | -1.4 |
| COc1ccc(CN2CCC(C(=O)N3CCCC(C)C3)CC2)cc1OC.O=C(O)C(=O)O (centres unmarked) | -19.2 |
| COc1ccc(CCNC(=S)NCCc2ccc(OC)c(OC)c2)cc1OC | 5.11 |
| Cc1cc(OCC(=O)NCC(O)c2ccccc2)c2c3c(c(=O)oc2c1)CCCC3 (centres unmarked) | 12.1 |
| CCOC(=O)c1cnc(SCC(=O)OC)nc1N | 52.5 |
| Cc1cccc(-n2cc(CNCCc3nc(C)cc(C)n3)c(-c3cccc(F)c3)n2)c1 | -67.9 |
| Cc1cccc(NC(=S)NC2CC3CCCC(C2)N3Cc2cccs2)c1C (centres unmarked) | -37.9 |
| Cc1csc(NC(=O)CCc2c(C)nc3cc(-c4cccc(F)c4)nn3c2C)n1 | -17.3 |
| CC(C)c1ccc(NC(=O)C2C3C=CC4(O3)C2C(=O)N(CCCN2CCOCC2)C4C(=O)NC2CCCCC2)cc1 (centres unmarked) | 19.9 |
| CN(C)CCCN1C(=O)c2cccc3cccc(c23)C1=O | -16 |
| CSc1nc(O)c(C(c2ccc(OC(C)C)cc2)c2c(O)nc(SC)[nH]c2=O)c(=O)[nH]1 | 16.9 |
| CCOC(=O)c1cnn(CCOC(=O)c2ccccc2F)c1NC(=O)c1ccccc1F | -15.6 |
| Cc1ccc(S(=O)(=O)N2CCOCC2)cc1NC(=O)Cn1ccsc1=N.Cl | -5.64 |
| CCOC(=O)C1(CCOc2ccccc2)CCN(Cc2cccc(F)c2)CC1 | -65.4 |
| CC1(C)C2CCC1(C)C(OC(=O)C[n+]1ccccc1N)C2.[Br-] (centres unmarked) | -35.3 |
| O=C1C(C2=NC(c3ccccn3)C3C(=O)N(c4ccc(Cl)cc4Cl)C(=O)C23)=C(O)c2ccccc21 (centres unmarked) | -4.11 |
| CC(=O)Nc1ccc(NS(=O)(=O)c2ccc3c(c2)oc(=O)n3C)cc1 | 20.2 |
| Cc1ccc(SCC(=O)c2cc(C)c(O)c(C)c2)cc1 | -3.19 |
| Cc1ccc(-c2ccc(C(=O)NCCCNC(=O)c3cnccn3)o2)cc1Cl | 25.5 |
| Cc1n[nH]c(C)c1S(=O)(=O)NCCc1ccc(Cl)cc1 | 5 |

From article PMC4336329 (PLoS ONE, 2015)
